Among the data in publication PMC9911399, “Two distinct binding modes provide the RNA-binding protein RbFox with extraordinary sequence specificity” are binding signal values, retold here.

Residue numbers refer to the chain shown, from its start. Whole data set: some 16,000 sequences, median “ka relative to ugcaugu” near 0.096, cut for the highest 2% near 0.35. The sample holds the highest values, similar sequences and a random draw of the others, so the mix is not that of the screen.

The chains are these.
T1: RBFOX1 RRM RbFoxmut (Fox-RRM*) (Homo sapiens, UniProt Q9NWB1 109-208, R118D;E147R;N151S;E152T)
T1 sequence: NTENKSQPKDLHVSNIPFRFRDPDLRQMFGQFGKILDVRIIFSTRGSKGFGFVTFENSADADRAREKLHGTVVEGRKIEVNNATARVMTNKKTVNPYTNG

B1: GGUCAUC (DNA:RNA)
RNA: GGGAGACCGGAAUUCAGAUUGUCCGGUCAUCUUAAAUCCCGUCGUAGCCACCA
DNA 1: CAATCTGAATTCCGGTCTCCC
DNA 2: TGGTGGCTACGACGGGATT
B2: CGCUAUG (DNA:RNA)
RNA: B1 RNA with G25C, U27C, C28U, C31G
DNA 1: CAATCTGAATTCCGGTCTCCC
DNA 2: TGGTGGCTACGACGGGATT
B3: GUCCUGU (DNA:RNA)
RNA: B1 RNA with G26U, U27C, A29U, U30G, C31U
DNA 1: CAATCTGAATTCCGGTCTCCC
DNA 2: TGGTGGCTACGACGGGATT
B4: CUGGUGC (DNA:RNA)
RNA: B1 RNA with G25C, G26U, U27G, C28G, A29U, U30G
DNA 1: CAATCTGAATTCCGGTCTCCC
DNA 2: TGGTGGCTACGACGGGATT
B5: CGGACCU (DNA:RNA)
RNA: B1 RNA with G25C, U27G, C28A, A29C, U30C, C31U
DNA 1: CAATCTGAATTCCGGTCTCCC
DNA 2: TGGTGGCTACGACGGGATT
B6: CGGAUAC (DNA:RNA)
RNA: B1 RNA with G25C, U27G, C28A, A29U, U30A
DNA 1: CAATCTGAATTCCGGTCTCCC
DNA 2: TGGTGGCTACGACGGGATT
B7: CUCGGCU (DNA:RNA)
RNA: GGGAGACCGGAAUUCAGAUUGUCCCUCGGCUUUAAAUCCCGUCGUAGCCACCA
DNA 1: CAATCTGAATTCCGGTCTCCC
DNA 2: TGGTGGCTACGACGGGATT
B8: AGCGAAC (DNA:RNA)
RNA: B1 RNA with G25A, U27C, C28G, U30A
DNA 1: CAATCTGAATTCCGGTCTCCC
DNA 2: TGGTGGCTACGACGGGATT
B9: UCGAUAG (DNA:RNA)
RNA: GGGAGACCGGAAUUCAGAUUGUCCUCGAUAGUUAAAUCCCGUCGUAGCCACCA
DNA 1: CAATCTGAATTCCGGTCTCCC
DNA 2: TGGTGGCTACGACGGGATT
B10: AGCAAGC (DNA:RNA)
RNA: B1 RNA with G25A, U27C, C28A, U30G
DNA 1: CAATCTGAATTCCGGTCTCCC
DNA 2: TGGTGGCTACGACGGGATT
B11: GGGGAAC (DNA:RNA)
RNA: B1 RNA with U27G, C28G, U30A
DNA 1: CAATCTGAATTCCGGTCTCCC
DNA 2: TGGTGGCTACGACGGGATT
B12: CGGCAUG (DNA:RNA)
RNA: B1 RNA with G25C, U27G, C31G
DNA 1: CAATCTGAATTCCGGTCTCCC
DNA 2: TGGTGGCTACGACGGGATT
B13: CGGCAUA (DNA:RNA)
RNA: B1 RNA with G25C, U27G, C31A
DNA 1: CAATCTGAATTCCGGTCTCCC
DNA 2: TGGTGGCTACGACGGGATT
B14: AUGUCGU (DNA:RNA)
RNA: B7 RNA with C25A, C27G, G28U, G29C, C30G
DNA 1: CAATCTGAATTCCGGTCTCCC
DNA 2: TGGTGGCTACGACGGGATT
B15: AGGCAUC (DNA:RNA)
RNA: B1 RNA with G25A, U27G
DNA 1: CAATCTGAATTCCGGTCTCCC
DNA 2: TGGTGGCTACGACGGGATT
B16: GGCAUGU (DNA:RNA)
RNA: B7 RNA with C25G, U26G, G28A, G29U, C30G
DNA 1: CAATCTGAATTCCGGTCTCCC
DNA 2: TGGTGGCTACGACGGGATT
B17: GGGGGCA (DNA:RNA)
RNA: B7 RNA with C25G, U26G, C27G, U31A
DNA 1: CAATCTGAATTCCGGTCTCCC
DNA 2: TGGTGGCTACGACGGGATT
B18: GGCAUUU (DNA:RNA)
RNA: B1 RNA with U27C, C28A, A29U, C31U
DNA 1: CAATCTGAATTCCGGTCTCCC
DNA 2: TGGTGGCTACGACGGGATT
B19: GGGCAUA (DNA:RNA)
RNA: B1 RNA with U27G, C31A
DNA 1: CAATCTGAATTCCGGTCTCCC
DNA 2: TGGTGGCTACGACGGGATT
B20: AGGCAUG (DNA:RNA)
RNA: B1 RNA with G25A, U27G, C31G
DNA 1: CAATCTGAATTCCGGTCTCCC
DNA 2: TGGTGGCTACGACGGGATT
B21: AGGCAUA (DNA:RNA)
RNA: B1 RNA with G25A, U27G, C31A
DNA 1: CAATCTGAATTCCGGTCTCCC
DNA 2: TGGTGGCTACGACGGGATT
B22: GGGCAUG (DNA:RNA)
RNA: B1 RNA with U27G, C31G
DNA 1: CAATCTGAATTCCGGTCTCCC
DNA 2: TGGTGGCTACGACGGGATT
B23: ACCGGCA (DNA:RNA)
RNA: B7 RNA with C25A, U26C, U31A
DNA 1: CAATCTGAATTCCGGTCTCCC
DNA 2: TGGTGGCTACGACGGGATT
B24: UCCCUCG (DNA:RNA)
RNA: B9 RNA with G27C, A28C, A30C
DNA 1: CAATCTGAATTCCGGTCTCCC
DNA 2: TGGTGGCTACGACGGGATT
B25: CAACAUU (DNA:RNA)
RNA: B1 RNA with G25C, G26A, U27A, C31U
DNA 1: CAATCTGAATTCCGGTCTCCC
DNA 2: TGGTGGCTACGACGGGATT
B26: UUGUUCU (DNA:RNA)
RNA: B7 RNA with C25U, C27G, G28U, G29U
DNA 1: CAATCTGAATTCCGGTCTCCC
DNA 2: TGGTGGCTACGACGGGATT
B27: AGUGUUG (DNA:RNA)
RNA: B1 RNA with G25A, C28G, A29U, C31G
DNA 1: CAATCTGAATTCCGGTCTCCC
DNA 2: TGGTGGCTACGACGGGATT
B28: AGUCACC (DNA:RNA)
RNA: B1 RNA with G25A, U30C
DNA 1: CAATCTGAATTCCGGTCTCCC
DNA 2: TGGTGGCTACGACGGGATT
B29: UGUACCC (DNA:RNA)
RNA: B1 RNA with G25U, C28A, A29C, U30C
DNA 1: CAATCTGAATTCCGGTCTCCC
DNA 2: TGGTGGCTACGACGGGATT
B30: GCAGACU (DNA:RNA)
RNA: B7 RNA with C25G, U26C, C27A, G29A
DNA 1: CAATCTGAATTCCGGTCTCCC
DNA 2: TGGTGGCTACGACGGGATT
B31: CAGUAUG (DNA:RNA)
RNA: B1 RNA with G25C, G26A, U27G, C28U, C31G
DNA 1: CAATCTGAATTCCGGTCTCCC
DNA 2: TGGTGGCTACGACGGGATT
B32: CCCAGUA (DNA:RNA)
RNA: B7 RNA with U26C, G28A, C30U, U31A
DNA 1: CAATCTGAATTCCGGTCTCCC
DNA 2: TGGTGGCTACGACGGGATT
B33: ACGUAGC (DNA:RNA)
RNA: B1 RNA with G25A, G26C, U27G, C28U, U30G
DNA 1: CAATCTGAATTCCGGTCTCCC
DNA 2: TGGTGGCTACGACGGGATT
B34: CGGUCGU (DNA:RNA)
RNA: B7 RNA with U26G, C27G, G28U, G29C, C30G
DNA 1: CAATCTGAATTCCGGTCTCCC
DNA 2: TGGTGGCTACGACGGGATT
B35: GGUAUUA (DNA:RNA)
RNA: B1 RNA with C28A, A29U, C31A
DNA 1: CAATCTGAATTCCGGTCTCCC
DNA 2: TGGTGGCTACGACGGGATT
B36: GGUCCGU (DNA:RNA)
RNA: B1 RNA with A29C, U30G, C31U
DNA 1: CAATCTGAATTCCGGTCTCCC
DNA 2: TGGTGGCTACGACGGGATT
B37: ACGUCCC (DNA:RNA)
RNA: B9 RNA with U25A, A28U, U29C, A30C, G31C
DNA 1: CAATCTGAATTCCGGTCTCCC
DNA 2: TGGTGGCTACGACGGGATT
B38: AGUAUGU (DNA:RNA)
RNA: B1 RNA with G25A, C28A, A29U, U30G, C31U
DNA 1: CAATCTGAATTCCGGTCTCCC
DNA 2: TGGTGGCTACGACGGGATT
B39: GGUAUUG (DNA:RNA)
RNA: B1 RNA with C28A, A29U, C31G
DNA 1: CAATCTGAATTCCGGTCTCCC
DNA 2: TGGTGGCTACGACGGGATT
B40: ACGUAUG (DNA:RNA)
RNA: B9 RNA with U25A, A28U, U29A, A30U
DNA 1: CAATCTGAATTCCGGTCTCCC
DNA 2: TGGTGGCTACGACGGGATT
B41: GGUAUGU (DNA:RNA)
RNA: B1 RNA with C28A, A29U, U30G, C31U
DNA 1: CAATCTGAATTCCGGTCTCCC
DNA 2: TGGTGGCTACGACGGGATT
B42: GUCGGUA (DNA:RNA)
RNA: B7 RNA with C25G, C30U, U31A
DNA 1: CAATCTGAATTCCGGTCTCCC
DNA 2: TGGTGGCTACGACGGGATT

In this experiment the target is T1, RBFOX1 RRM RbFoxmut (Fox-RRM*). Description: EMSA; HiTS-Eq, 1 nM pool, 10 min; buffer printed only for the single-RNA assays: 10 mM Tris pH 7.5, 150 mM NaCl, 3.4 mM EDTA, 0.001% NP-40, 30 C. As to conditions: tags: His6 N-terminal (pET28a); label: 5' 32P. The procedure, abridged: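 Purified wild-type or mutant RbFox RRM at increasing concentrations was equilibrated with 1 nM of 5′-radiolabelled RNA carrying 7 randomized nucleotides for 10 min in 50 µL. Unbound RNA was separated by 8% native PAGE and sequenced. Relative association constants came from read-count changes of each RNA species compared with the control reaction, normalised to the cognate motif.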
On the technique in general: A gel shift assay detects complexes by their altered migration in electrophoresis.
In the case of B1, the binding signal was 0.152 KA relative to UGCAUGU.
The figure for B2 is 0.184 KA relative to UGCAUGU; for B3 it is 0.135 KA relative to UGCAUGU.
As for B4, the figure is 0.0874 KA relative to UGCAUGU; as for B5, 0.0739 KA relative to UGCAUGU; as for B6, 0.0884 KA relative to UGCAUGU.
As for B7, the figure is 0.0859 KA relative to UGCAUGU; as for B8, 0.0784 KA relative to UGCAUGU; as for B9, 0.1 KA relative to UGCAUGU.
For B10, the binding signal is 0.0622 KA relative to UGCAUGU.
The figure for B11 is 0.0664 KA relative to UGCAUGU; for B12 it is 0.998 KA relative to UGCAUGU.
As for B13, the figure is 0.108 KA relative to UGCAUGU; as for B14, 0.137 KA relative to UGCAUGU; as for B15, 0.222 KA relative to UGCAUGU.
The figure for B16 is 0.834 KA relative to UGCAUGU; for B17 it is 0.128 KA relative to UGCAUGU.
B18: the binding signal is 0.0782 KA relative to UGCAUGU.
As for B19, the figure is 0.134 KA relative to UGCAUGU.
The figure for B20 is 0.799 KA relative to UGCAUGU; for B21 it is 0.11 KA relative to UGCAUGU; for B22 it is 1.23 KA relative to UGCAUGU.
As for B23, the figure is 0.1 KA relative to UGCAUGU.
Turning to B24, the binding signal was 0.133 KA relative to UGCAUGU.
The figure for B25 is 0.0738 KA relative to UGCAUGU; for B26 it is 0.113 KA relative to UGCAUGU.
The figure for B27 is 0.186 KA relative to UGCAUGU; for B28 it is 0.0525 KA relative to UGCAUGU.
The figure for B29 is 0.0834 KA relative to UGCAUGU; for B30 it is 0.0704 KA relative to UGCAUGU; for B31 it is 0.566 KA relative to UGCAUGU.
On to B32, for which the binding signal is 0.116 KA relative to UGCAUGU.
On to B33, for which the binding signal is 0.122 KA relative to UGCAUGU.
As for B34, the figure is 0.104 KA relative to UGCAUGU.
As for B35, the figure is 0.107 KA relative to UGCAUGU.
As for B36, the figure is 0.136 KA relative to UGCAUGU; as for B37, 0.056 KA relative to UGCAUGU; as for B38, 0.351 KA relative to UGCAUGU.
B39: the binding signal was 0.466 KA relative to UGCAUGU.
As for B40, the figure is 0.385 KA relative to UGCAUGU.
In the case of B41, the binding signal was 0.662 KA relative to UGCAUGU.
As for B42, the figure is 0.2 KA relative to UGCAUGU.
